# Assay results reported in PubChem BioAssay (Tox21).
# Results filed as inconclusive are left out. Unmarked numbers belong to inactive results. Activity calls are given as the source filed them. The call rests on the fitted dose curve; in most records, active means well fitted inhibition curve with a large enough effect in the repeat runs; inconclusive means weak or mixed curves; inactive means no such curve, though single readings can be large or run the other way.
# Experiment: qHTS assay to identify small molecule antagonists of the thyroid receptor (TR) signaling pathway (AID 743065); further: nearly all actives have a fitted effect of over 55% in size
# Conditions: GH3.TRE-Luc, T3-stimulated luciferase inhibition, 23.5 h; series mostly up to 70.3 µM; activity, negative = inhibition: at the top concentration
# Text: U.S. Tox21 Program National Center for Advancing Translational Sciences [NCATS] NIH Chemical Genomics Center [NCGC] U.S. Environmental Protection Agency [EPA] National Institutes of Environmental Health Sciences [NIEHS] National Toxicology Program [NTP] U.S. Food and Drug Administration [FDA] Tox21 Assay Overview: Thyroid receptor (TR), a nuclear hormone receptor, plays an important role in development, proliferation, differentiation, metabolism, brain function, and cardiovascular system. […] To profile the Tox21 10K compound library in TR signaling, a cell-based GH3-TRE-Luc assay (GH3.TRE-Luc cell line, developed by the laboratory of Dr. Albertinka J. Murk, Wageningen University) was used to measure the inhibition of TR. GH3 (rat pituitary tumor) cells stably expressing a TR activity sensor consisting of two TR response elements and a luciferase reporter gene.
# Tox21 Assay Protocol Summary: GH3.TRE-Luc cells were dispensed at 1500 cells/4 uL/well into 1536-well white solid bottom plates using a Multidrop Combi dispenser (Thermo Fisher Scientific Inc., Waltham, MA). After the assay plates were incubated at 37 C for 4 hours, 23 nL of library compound or DMSO controls was transferred to the assay plates by a pintool station (Kalypsys, San Diego, CA), followed by addition of 1 ul of T3 (1 nM, final concentration in the wells) to stimulate TR transactivation. The assay plates were incubated at 37 C for 23.5 h, and then 1 uL of CellTiter-Fluor reagent (Promega, Madision, WI) of measuring cytotoxicity was added to each well using a Bioraptr Flying Reagent Dispenser (FRD) workstation (Beckman Coulter, Indianapolis, IN, USA). The plates were incubated at 37 C and 5% CO2 for additional 30 min, and fluorescence intensity was measured by a ViewLux plate reader (PerkinElmer, Shelton, CT). For measuring luciferase reporter gene activity, 4 uL of ONE-Glo Luciferase Assay reagent (Promega) was added to each well using a Bioraptr FRD (Beckman Coulter), followed by 30 min incubation at room temperature. The luminescence intensity of plates was recorded by a ViewLux plate reader (PerkinElmer, Shelton, CT).
# On the % scale 0 is the no-effect control and ±100 the full control effect; potency means the concentration at half of the fitted maximal effect.
SMILES,"activity, negative = inhibition",Potency
CC1(C)O[C@@H]2C[C@H]3[C@@H]4C[C@H](F)C5=CC(=O)C=C[C@]5(C)[C@H]4[C@@H](O)C[C@]3(C)[C@]2(C(=O)CO)O1,4.52% [at 32.5 µM],
Cc1cc(C)c(N)cc1C,12.2%,
CN1CCCC(n2nc(Cc3ccc(Cl)cc3)c3ccccc3c2=O)CC1 (stereo not given),,21.1 µM (active)
CC(C)c1nc(CN(C)C(=O)N[C@H](C(=O)N[C@@H](Cc2ccccc2)C[C@H](O)[C@H](Cc2ccccc2)NC(=O)OCc2cncs2)C(C)C)cs1,,10.6 µM (active)
COc1cc(Nc2c(C#N)cnc3cc(OCCCN4CCN(C)CC4)c(OC)cc23)c(Cl)cc1Cl,,9.44 µM (active)
O=C1c2ccccc2C(=O)C1(O)O,,54.8 µM (active)
CC1(CN2CCC(n3c(=O)[nH]c4ccccc43)CC2)OCc2ccccc2-n2cccc21 (stereo not given),,26.6 µM (active)
O=C(OCC(O)CO)c1ccccc1Nc1ccnc2cc(Cl)ccc12 (stereo not given),-6.49% [at 32.5 µM],
C[C@@H]1CC(=O)NN=C1c1ccc(NN=C(C#N)C#N)cc1,,13.3 µM (active)
O=C1c2ccccc2C(=O)C1c1nc2ccccc2c(Br)c1O,-10.7%,
Clc1ccc(Nc2nnc(Cc3ccncc3)c3ccccc23)cc1,,13.3 µM (active)
CCOC(=O)c1ccc(OCCN2C[C@H](O)[C@@H](O)[C@H](O)[C@H]2CO)cc1,0.125%,
NC1[C@H]2CN(c3nc4c(cc3F)c(=O)c(C(=O)O)cn4-c3ccc(F)cc3F)C[C@@H]12 (stereo not given in full),,9.44 µM (active)
C/C=C/C=C/C=O,-7.32%,
CC(=O)N/N=C/c1ccc([N+](=O)[O-])o1,,16.8 µM (active)
CCOC(=O)OC(C)OC(=O)[C@@H]1N2C(=O)[C@@H](NC(=O)[C@H](N)c3ccccc3)[C@H]2SC1(C)C (stereo not given in full),8.6% [at 32.5 µM],
O=C1NCCN1CCO,2.39% [at 95 µM],
c1ccc2sc(SN(C3CCCCC3)C3CCCCC3)nc2c1,,21.4 µM (active)
CC(=O)OCC[N+](C)(C)C,11.3%,
Brc1cc(Br)c(Oc2cc(Br)c(Br)cc2Br)cc1Br,-6.72%,

SMILES,"activity, negative = inhibition",Potency
CCOC(=O)c1ccc(I)cc1,-3.89% [at 95 µM],
CCn1cc(C(=O)O)c(=O)c2cc(F)c(N3CCNCC3)cc21,,inactive
C1C[C@@H]2[C@H]3CC[C@H](C3)[C@@H]2C1,-5.64%,
CC1(C)[C@H](C(=O)O)N2C(=O)C[C@H]2S1(=O)=O,-3.27%,
c1ccc2c(c1)CCc1ccccc1N2,-23.7% [at 95 µM],
CCOC(=O)c1ccc(C#Cc2ccc3c(c2)C(C)(C)CCS3)nc1,0.919%,
Cc1ccco1,0.0277%,
N#[N+]c1ccc2c(S(=O)(=O)[O-])cccc2c1O,13.4%,
Nc1cccc2c1CN(C1CCC(=O)NC1=O)C2=O (stereo not given),3.22%,
C=COCC(C)C,6.18% [at 95 µM],
O=[N+]([O-])c1ccc(O/N=C/c2cc(Br)c(O)c(Br)c2)c([N+](=O)[O-])c1,,9.64 µM (active)
Cc1ccc2c(Br)cc(Br)c(O)c2n1,,18.8 µM (active)
C[C@]1(Cn2ccnn2)[C@H](C(=O)O)N2C(=O)C[C@H]2S1(=O)=O,5.63%,
CC(=O)c1ccc([N+](=O)[O-])cc1,7.57%,
CC[C@]1(O)C[C@H]2CN(CCc3c([nH]c4ccccc34)[C@@](C(=O)OC)(c3cc4c(cc3OC)N(C=O)[C@H]3[C@@](O)(C(=O)OC)[C@H](OC(C)=O)[C@]5(CC)C=CCN6CC[C@]43[C@@H]65)C2)C1,,0.0944 µM (active)
O=[N+]([O-])c1cc(C2CCCCC2)c(O)c([N+](=O)[O-])c1,,3.85 µM (active)
CCCCCCCCCCC(=O)O,0% [at 95 µM],
C[C@@H](CN(C)C)CN1c2ccccc2Sc2ccccc21,,10.1 µM (active)
O=C(O)CCCCCCCCCCCBr,0.287%,
CC(=O)OCCN(CCOC(C)=O)c1ccc(N=Nc2ccc([N+](=O)[O-])cc2C#N)cc1,,61.1 µM (active)
